# Assay results taken from the supplement of paper PMC11732987, “Enantioselective OTUD7B fragment discovery through chemoproteomics screening and high-throughput optimisation” (Communications Chemistry, 2025).
# Unmarked numbers belong to inactive results.
# Columns and labels:
# Assay in all cases: log2 ratio of Biotin-Ahx-Ub-VS probe labelling (fragment/DMSO); higher = less target engagement (more negative = stronger competition), active = hit call of the paper (q ≤ 0.05, log2 ratio ≤ -1)
# Details in all cases: compound concentration: 200 uM; treatment time: 3 h
# USP19 = target: T1, USP19 (UniProt O94966)
# T1 sequence (whole entry): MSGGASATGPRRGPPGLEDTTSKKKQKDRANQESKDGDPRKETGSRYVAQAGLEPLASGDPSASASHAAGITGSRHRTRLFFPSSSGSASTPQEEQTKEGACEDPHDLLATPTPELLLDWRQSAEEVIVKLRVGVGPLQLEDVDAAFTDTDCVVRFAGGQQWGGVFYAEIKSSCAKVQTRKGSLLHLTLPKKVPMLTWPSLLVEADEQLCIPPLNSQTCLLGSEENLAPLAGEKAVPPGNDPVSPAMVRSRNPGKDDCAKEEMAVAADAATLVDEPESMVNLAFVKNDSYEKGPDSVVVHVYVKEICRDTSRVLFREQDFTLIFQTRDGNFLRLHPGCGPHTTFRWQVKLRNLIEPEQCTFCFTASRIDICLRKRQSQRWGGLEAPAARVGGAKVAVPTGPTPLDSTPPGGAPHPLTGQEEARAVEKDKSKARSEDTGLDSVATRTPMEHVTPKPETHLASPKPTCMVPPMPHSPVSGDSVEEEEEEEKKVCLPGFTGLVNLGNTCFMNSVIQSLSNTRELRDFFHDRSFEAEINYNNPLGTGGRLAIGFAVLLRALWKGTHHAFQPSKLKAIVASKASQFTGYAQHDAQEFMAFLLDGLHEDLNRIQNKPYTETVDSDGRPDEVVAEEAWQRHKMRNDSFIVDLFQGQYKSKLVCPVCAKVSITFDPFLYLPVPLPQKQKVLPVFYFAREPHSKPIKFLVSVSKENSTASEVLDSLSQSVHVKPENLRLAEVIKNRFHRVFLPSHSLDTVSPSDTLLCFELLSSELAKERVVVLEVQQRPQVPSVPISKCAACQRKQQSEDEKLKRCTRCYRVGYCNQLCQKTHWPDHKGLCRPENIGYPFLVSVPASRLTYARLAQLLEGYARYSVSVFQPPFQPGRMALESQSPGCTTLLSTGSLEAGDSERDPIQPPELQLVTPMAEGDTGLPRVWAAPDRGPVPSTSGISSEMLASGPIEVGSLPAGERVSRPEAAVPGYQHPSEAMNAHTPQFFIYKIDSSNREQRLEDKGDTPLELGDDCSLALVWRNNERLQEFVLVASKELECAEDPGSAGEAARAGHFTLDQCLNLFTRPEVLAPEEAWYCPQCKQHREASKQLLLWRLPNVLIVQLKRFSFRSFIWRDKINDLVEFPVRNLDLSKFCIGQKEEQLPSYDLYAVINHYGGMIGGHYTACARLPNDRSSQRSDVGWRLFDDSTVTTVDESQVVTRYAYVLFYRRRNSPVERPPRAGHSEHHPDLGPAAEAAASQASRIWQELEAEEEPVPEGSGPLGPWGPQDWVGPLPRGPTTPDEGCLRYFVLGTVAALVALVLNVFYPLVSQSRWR
# Outline: (§1)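 Average log2 ratios of fragment over vehicle were obtained by unpaired t-test from global-median-normalised Spectronaut label-free quantities. Proteins with ≥2 unique peptides were included. HEK293T lysate (495 µg per sample) was treated in triplicate with fragment at 200 µM or vehicle for 3 h, then with Biotin-Ahx-Ub-VS at 0.5 µM final for 1 h, and labelled DUBs were NeutrAvidin-enriched and run by diaPASEF LC-MS/MS.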
# USP24 = USP24 (UniProt Q9UPU5)
# Outline: as §1
# USP25 = target: T2, USP25 (UniProt Q9UHP3)
# T2 sequence (whole entry): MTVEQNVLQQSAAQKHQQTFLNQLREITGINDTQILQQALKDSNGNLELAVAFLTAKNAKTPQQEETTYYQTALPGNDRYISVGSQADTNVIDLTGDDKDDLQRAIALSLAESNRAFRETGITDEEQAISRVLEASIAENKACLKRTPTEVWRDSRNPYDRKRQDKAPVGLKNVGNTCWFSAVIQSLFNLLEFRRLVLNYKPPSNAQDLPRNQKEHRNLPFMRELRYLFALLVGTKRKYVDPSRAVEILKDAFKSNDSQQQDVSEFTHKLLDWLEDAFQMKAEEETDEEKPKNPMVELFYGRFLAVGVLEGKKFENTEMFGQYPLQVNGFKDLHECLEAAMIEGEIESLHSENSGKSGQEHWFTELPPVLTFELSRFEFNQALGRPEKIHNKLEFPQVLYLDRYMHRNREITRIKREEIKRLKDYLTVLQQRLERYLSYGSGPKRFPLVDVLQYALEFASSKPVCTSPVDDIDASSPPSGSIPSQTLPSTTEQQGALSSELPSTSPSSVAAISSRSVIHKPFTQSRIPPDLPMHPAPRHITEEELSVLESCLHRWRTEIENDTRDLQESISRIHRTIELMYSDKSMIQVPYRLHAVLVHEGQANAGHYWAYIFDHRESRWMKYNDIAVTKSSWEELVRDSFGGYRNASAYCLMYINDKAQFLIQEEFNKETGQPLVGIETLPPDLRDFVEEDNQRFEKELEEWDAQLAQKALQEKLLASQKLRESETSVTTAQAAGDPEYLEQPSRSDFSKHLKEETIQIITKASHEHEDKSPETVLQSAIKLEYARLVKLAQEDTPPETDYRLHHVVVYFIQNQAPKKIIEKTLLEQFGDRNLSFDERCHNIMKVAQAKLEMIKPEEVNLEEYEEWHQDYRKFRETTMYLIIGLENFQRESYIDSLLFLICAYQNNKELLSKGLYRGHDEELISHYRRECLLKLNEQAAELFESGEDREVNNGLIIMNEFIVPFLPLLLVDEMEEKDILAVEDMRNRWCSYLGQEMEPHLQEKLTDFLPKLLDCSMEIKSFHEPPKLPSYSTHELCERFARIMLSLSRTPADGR
# Outline: as §1
# USP28 = target: T3, USP28 (UniProt Q96RU2)
# T3 sequence (whole entry): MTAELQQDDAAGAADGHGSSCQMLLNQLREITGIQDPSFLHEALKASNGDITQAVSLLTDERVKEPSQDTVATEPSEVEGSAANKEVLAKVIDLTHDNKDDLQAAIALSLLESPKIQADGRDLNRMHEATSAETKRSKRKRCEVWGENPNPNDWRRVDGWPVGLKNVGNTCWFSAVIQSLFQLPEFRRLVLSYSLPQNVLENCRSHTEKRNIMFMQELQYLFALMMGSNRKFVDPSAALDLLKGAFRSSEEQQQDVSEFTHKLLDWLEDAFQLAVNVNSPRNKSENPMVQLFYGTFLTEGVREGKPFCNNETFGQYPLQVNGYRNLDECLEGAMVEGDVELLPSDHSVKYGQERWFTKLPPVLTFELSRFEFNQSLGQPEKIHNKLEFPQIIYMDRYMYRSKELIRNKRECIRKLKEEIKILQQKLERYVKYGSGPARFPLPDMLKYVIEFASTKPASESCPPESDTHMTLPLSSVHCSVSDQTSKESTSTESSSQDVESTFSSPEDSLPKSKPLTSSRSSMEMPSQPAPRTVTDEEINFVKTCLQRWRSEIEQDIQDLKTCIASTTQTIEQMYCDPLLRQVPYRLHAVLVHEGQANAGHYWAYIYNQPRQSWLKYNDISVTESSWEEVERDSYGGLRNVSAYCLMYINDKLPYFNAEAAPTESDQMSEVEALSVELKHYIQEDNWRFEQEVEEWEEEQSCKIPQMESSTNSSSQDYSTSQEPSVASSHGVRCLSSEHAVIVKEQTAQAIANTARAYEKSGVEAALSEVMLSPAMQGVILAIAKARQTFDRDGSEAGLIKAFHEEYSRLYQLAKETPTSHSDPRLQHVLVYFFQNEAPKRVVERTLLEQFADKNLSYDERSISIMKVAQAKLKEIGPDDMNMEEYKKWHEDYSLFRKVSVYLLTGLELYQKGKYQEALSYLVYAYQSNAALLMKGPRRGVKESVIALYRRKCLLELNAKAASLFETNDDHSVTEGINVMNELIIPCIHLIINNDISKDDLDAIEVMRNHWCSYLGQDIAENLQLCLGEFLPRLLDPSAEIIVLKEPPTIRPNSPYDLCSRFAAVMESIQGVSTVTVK
# Outline: as §1
# Chain of USP24 (Q9UPU5 whole entry): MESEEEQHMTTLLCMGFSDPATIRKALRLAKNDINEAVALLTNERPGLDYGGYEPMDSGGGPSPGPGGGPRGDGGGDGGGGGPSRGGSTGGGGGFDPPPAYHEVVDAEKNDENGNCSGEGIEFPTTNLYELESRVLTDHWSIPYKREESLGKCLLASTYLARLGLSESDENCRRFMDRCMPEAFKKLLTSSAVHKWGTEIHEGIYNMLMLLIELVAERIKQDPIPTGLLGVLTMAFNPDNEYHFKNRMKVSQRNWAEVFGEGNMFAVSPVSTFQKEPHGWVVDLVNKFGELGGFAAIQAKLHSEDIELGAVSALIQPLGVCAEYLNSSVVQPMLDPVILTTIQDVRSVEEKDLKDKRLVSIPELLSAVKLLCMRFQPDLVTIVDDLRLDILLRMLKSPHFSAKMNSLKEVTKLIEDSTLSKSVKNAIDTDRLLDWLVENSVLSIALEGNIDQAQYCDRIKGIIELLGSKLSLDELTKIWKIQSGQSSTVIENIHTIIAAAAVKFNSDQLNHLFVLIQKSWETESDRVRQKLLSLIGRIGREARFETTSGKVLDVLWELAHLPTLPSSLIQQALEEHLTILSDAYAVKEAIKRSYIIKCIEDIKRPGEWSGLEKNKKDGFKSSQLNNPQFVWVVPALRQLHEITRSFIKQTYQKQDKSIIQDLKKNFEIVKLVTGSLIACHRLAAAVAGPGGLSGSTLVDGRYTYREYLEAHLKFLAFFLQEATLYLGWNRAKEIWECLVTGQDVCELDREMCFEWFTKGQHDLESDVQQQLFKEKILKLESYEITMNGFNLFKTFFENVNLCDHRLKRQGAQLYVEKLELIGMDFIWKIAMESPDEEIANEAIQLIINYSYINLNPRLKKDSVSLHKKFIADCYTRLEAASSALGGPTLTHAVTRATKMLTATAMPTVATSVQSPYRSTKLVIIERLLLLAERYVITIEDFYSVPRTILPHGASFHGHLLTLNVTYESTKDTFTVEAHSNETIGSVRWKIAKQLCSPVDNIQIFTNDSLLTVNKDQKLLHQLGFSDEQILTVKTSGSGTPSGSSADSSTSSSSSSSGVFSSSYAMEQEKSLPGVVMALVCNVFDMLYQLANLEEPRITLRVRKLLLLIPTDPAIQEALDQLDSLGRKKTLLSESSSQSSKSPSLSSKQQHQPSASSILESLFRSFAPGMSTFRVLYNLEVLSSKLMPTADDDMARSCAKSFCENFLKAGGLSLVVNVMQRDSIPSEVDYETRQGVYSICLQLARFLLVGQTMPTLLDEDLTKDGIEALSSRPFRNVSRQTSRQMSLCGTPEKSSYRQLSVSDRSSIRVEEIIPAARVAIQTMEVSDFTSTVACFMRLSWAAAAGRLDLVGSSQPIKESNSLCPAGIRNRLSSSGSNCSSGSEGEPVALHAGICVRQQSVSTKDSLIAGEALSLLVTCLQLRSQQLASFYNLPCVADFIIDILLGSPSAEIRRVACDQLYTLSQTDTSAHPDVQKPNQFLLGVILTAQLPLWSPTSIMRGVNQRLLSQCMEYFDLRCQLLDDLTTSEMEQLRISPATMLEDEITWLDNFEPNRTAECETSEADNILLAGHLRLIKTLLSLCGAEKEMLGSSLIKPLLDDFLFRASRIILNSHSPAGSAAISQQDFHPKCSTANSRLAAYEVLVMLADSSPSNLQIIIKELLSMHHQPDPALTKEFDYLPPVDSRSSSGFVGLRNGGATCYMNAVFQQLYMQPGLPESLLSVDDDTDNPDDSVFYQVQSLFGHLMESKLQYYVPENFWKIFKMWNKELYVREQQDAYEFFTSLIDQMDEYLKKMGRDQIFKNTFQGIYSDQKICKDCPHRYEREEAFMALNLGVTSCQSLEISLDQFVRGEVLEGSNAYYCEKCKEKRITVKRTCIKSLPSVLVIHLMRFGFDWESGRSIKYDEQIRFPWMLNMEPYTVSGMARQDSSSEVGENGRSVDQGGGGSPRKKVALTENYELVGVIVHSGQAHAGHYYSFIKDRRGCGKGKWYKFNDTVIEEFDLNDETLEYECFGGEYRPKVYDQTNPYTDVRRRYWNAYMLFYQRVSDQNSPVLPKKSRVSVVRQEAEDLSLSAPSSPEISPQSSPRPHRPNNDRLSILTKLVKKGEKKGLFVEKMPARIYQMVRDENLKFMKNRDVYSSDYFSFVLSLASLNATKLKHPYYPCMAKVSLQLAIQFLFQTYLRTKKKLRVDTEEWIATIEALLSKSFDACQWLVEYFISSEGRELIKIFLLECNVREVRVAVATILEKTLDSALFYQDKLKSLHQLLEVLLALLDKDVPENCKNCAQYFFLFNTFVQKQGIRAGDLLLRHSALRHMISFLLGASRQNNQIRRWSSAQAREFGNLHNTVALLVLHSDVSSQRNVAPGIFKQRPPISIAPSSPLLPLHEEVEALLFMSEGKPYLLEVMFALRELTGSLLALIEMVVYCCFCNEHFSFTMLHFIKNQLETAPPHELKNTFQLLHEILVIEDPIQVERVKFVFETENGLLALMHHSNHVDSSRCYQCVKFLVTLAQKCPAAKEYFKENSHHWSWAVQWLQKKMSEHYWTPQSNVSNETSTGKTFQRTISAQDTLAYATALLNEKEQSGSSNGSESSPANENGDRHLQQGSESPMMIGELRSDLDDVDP
smiles,measurement,setting,value
O=C(CCl)Nc1nc(-c2cccs2)cs1,log2 ratio of Biotin-Ahx-Ub-VS probe labelling,USP19,-0.517
same,log2 ratio of Biotin-Ahx-Ub-VS probe labelling,USP24,-1.48 (active)
same,log2 ratio of Biotin-Ahx-Ub-VS probe labelling,USP25,-0.387
same,log2 ratio of Biotin-Ahx-Ub-VS probe labelling,USP28,-0.678
